# Data from a collection of fitness landscapes (doi:10.1016/j.celrep.2020.107928).
# Whole data set: some 81,000 sequences, median “one-hybrid fitness for binding parS DNA” near -0.17, cut for the highest 2% near 0.51. The sample as a whole holds a higher share of the highest values than the screen did.
# B1: Caulobacter ParB omega fusion; a variant is named by its letters at X, in order, B8GW30 (parent)
# chain: MESVVVGEPGMSEGRRGLGRGLSALLGEVDAAPAQAPGEQLGGSREAPIEILQRNPDQPRRTFREEDLEDLSNSIREKGVLQPILVRPSPDTAGEYQIVAGERAWRAAQRAGLKTVPIMVRELDDLAVLEIGIIENVQRADLNVLEEALSYKVLMEKFERTQENIAQTIGKSXSHVANXMRLLXLPDEVQSYLVSGELTAXHARAIAAAADPVALAKQIIEGGLSVRETEALARKAPNLSAGKSKGGRPPRVKDTDTQALESDLSSVLGLDVSIDHRGSTGTLTITYATLEQLDDLCNRLTRGI
# Variants of: B1
# Experiment: one-hybrid fitness for binding parS DNA (scaled: cognate 1, non-cognate 0); higher = stronger binding
# Settings: with parS DNA site
# Outline: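 Selection: bacterial one-hybrid in E. coli USO, HIS3 reporter with the site 19 bp from the promoter, 48 hours at 37°C on M9-minus-histidine plus 0.1 mM IPTG and 5 mM 3-AT. Libraries were Caulobacter ParB with four randomised specificity codons, sequenced on Illumina before and after selection. Fitness is the rescaled log change in variant-to-wild-type read ratio, anchored to the cognate and non-cognate sites.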
row,Variant,one-hybrid fitness for binding parS DNA
1,IPVF,≤ 0.2
2,FYHT,≤ 0.2
3,RINH,0.284
4,RINY,0.513
5,RINS,0.923
6,RIDY,0.396
7,RIND,0.258
8,RIDH,0.231
9,RIDS,0.987
10,RIDD,≤ 0.2
11,RPNY,≤ 0.2
12,TGRK,≤ 0.2
13,MPPM,≤ 0.2
14,WDNC,≤ 0.2
15,KSER,≤ 0.2
16,STLE,≤ 0.2
17,DQQL,≤ 0.2
18,GHWC,≤ 0.2
19,KPDR,≤ 0.2
20,TRSC,≤ 0.2
21,NTIS,≤ 0.2
22,RNCA,0.348
23,RSCA,0.579
24,RMCA,0.633

row,Variant,one-hybrid fitness for binding parS DNA
1,RCCA,0.677
2,RWCA,0.317
3,RPCA,≤ 0.2
4,RGCA,≤ 0.2
5,RKCA,0.503
6,RTCA,0.572
7,QSLF,≤ 0.2
8,QAWS,≤ 0.2
9,ATLF,≤ 0.2
10,PAPL,≤ 0.2
11,PDPW,≤ 0.2
12,DFDR,≤ 0.2
13,QQYT,≤ 0.2
14,KPHF,≤ 0.2
15,DHCA,≤ 0.2
16,RHCA,0.55
17,LGTH,≤ 0.2
18,RQTN,0.43
19,RQTH,≤ 0.2
20,RQTS,0.984
21,RQTQ,≤ 0.2
22,RQTK,≤ 0.2
23,RQTM,0.331
24,RQTP,≤ 0.2

row,Variant,one-hybrid fitness for binding parS DNA
1,RQTD,0.217
2,RQTT,0.929
3,RQTG,1.01
4,RQTF,0.211
5,RQTC,0.966
6,KANM,≤ 0.2
7,NRAG,≤ 0.2
8,PIVT,≤ 0.2
9,QDIR,≤ 0.2
10,IPSC,≤ 0.2
11,PVWG,≤ 0.2
12,CTRC,≤ 0.2
13,QFWR,≤ 0.2
14,VWSI,≤ 0.2
15,QVFN,≤ 0.2
16,RFNE,≤ 0.2
17,RFDC,0.793
18,AFNC,≤ 0.2
19,RFNC,0.94
20,NFDC,≤ 0.2
21,RFDF,≤ 0.2
22,PPHC,≤ 0.2
23,DNGY,≤ 0.2
24,RINM,0.381

row,Variant,one-hybrid fitness for binding parS DNA
1,RIHC,0.977
2,RILC,0.97
3,RINC,0.955
4,RILR,≤ 0.2
5,RIYQ,≤ 0.2
6,RIYR,≤ 0.2
7,RIHQ,≤ 0.2
8,RIHK,≤ 0.2
9,RILM,0.333
10,RIYC,0.964
11,RINF,0.201
12,RNGM,≤ 0.2
13,LKKY,≤ 0.2
14,QVQI,≤ 0.2
15,YEHV,≤ 0.2
16,QGHV,≤ 0.2
17,HFFL,≤ 0.2
18,LRSA,≤ 0.2
19,AADE,≤ 0.2
20,CFNA,≤ 0.2
21,WWKS,≤ 0.2
22,ECSL,≤ 0.2
23,PWPM,≤ 0.2
24,PHSN,≤ 0.2

row,Variant,one-hybrid fitness for binding parS DNA
1,LVPK,≤ 0.2
2,MIPM,≤ 0.2
3,QNKH,≤ 0.2
4,NKQR,≤ 0.2
5,RISH,0.259
6,RIDC,0.866
7,RICP,≤ 0.2
8,RIDK,≤ 0.2
9,RIDQ,≤ 0.2
10,RISC,0.969
11,RICF,0.282
12,RIRC,0.847
13,RIRQ,≤ 0.2
14,RIRF,0.247
15,RISP,0.209
16,RICC,0.92
17,QALV,≤ 0.2
18,MYER,≤ 0.2
19,ARTT,≤ 0.2
20,ANKV,≤ 0.2
21,AYCY,≤ 0.2
22,ALWS,≤ 0.2
23,ECMV,≤ 0.2
24,RYVC,0.907

row,Variant,one-hybrid fitness for binding parS DNA
1,RYKC,0.752
2,RYKR,≤ 0.2
3,RYVF,≤ 0.2
4,RYVQ,≤ 0.2
5,RYKM,0.369
6,TTLV,≤ 0.2
7,RFFT,0.582
8,RFFM,≤ 0.2
9,RFFF,≤ 0.2
10,DFAT,≤ 0.2
11,RFAT,0.79
12,NFAT,≤ 0.2
13,QAHK,≤ 0.2
14,TRYI,≤ 0.2
15,RYKP,≤ 0.2
16,RYYY,0.462
17,RYVS,0.976
18,RYVN,0.364
19,RYVY,0.357
20,RYKD,≤ 0.2
21,RYKY,0.514
22,RYKS,0.793
23,RYVH,0.253
24,TITP,≤ 0.2

row,Variant,one-hybrid fitness for binding parS DNA
1,LFYR,≤ 0.2
2,HYYD,≤ 0.2
3,DGDR,≤ 0.2
4,RING,1.03
5,RIDG,0.831
6,RIDP,≤ 0.2
7,RINR,≤ 0.2
8,RIDN,0.388
9,RINE,≤ 0.2
10,QLMK,≤ 0.2
11,SRNE,≤ 0.2
12,GGVR,≤ 0.2
13,RSWP,≤ 0.2
14,RSWD,≤ 0.2
15,RMWD,≤ 0.2
16,RMWP,≤ 0.2
17,RCWN,0.401
18,RSWS,0.989
19,RCWS,1.09
20,RMWS,1.05
21,RPWS,≤ 0.2
22,PQAF,≤ 0.2
23,RMKV,≤ 0.2
24,CHNG,≤ 0.2

row,Variant,one-hybrid fitness for binding parS DNA
1,TAAQ,≤ 0.2
2,SDSD,≤ 0.2
3,GVLC,≤ 0.2
4,RKKA,0.846
5,RKVA,0.527
6,TGNL,≤ 0.2
7,DKAR,≤ 0.2
8,AWNT,≤ 0.2
9,KHTD,≤ 0.2
10,YNPS,≤ 0.2
11,QHAY,≤ 0.2
12,RQLF,0.241
13,RTAM,0.311
14,RTAG,1
15,RTFG,1.01
16,RTFY,0.479
17,RTFK,≤ 0.2
18,RTAH,0.21
19,TEAR,≤ 0.2
20,CSDF,≤ 0.2
21,IWPL,≤ 0.2
22,CTLY,≤ 0.2
23,PPSK,≤ 0.2
24,YQCG,≤ 0.2

row,Variant,one-hybrid fitness for binding parS DNA
1,DLVA,≤ 0.2
2,CLKA,≤ 0.2
3,RLVA,0.567
4,ALKA,≤ 0.2
5,NLVA,≤ 0.2
6,RLKA,0.796
7,LHAG,≤ 0.2
8,QGGK,≤ 0.2
9,TMSY,≤ 0.2
10,QLMM,≤ 0.2
11,SQKG,≤ 0.2
12,REVC,≤ 0.2
13,RSVD,≤ 0.2
14,RCVC,0.965
15,RSVC,0.775
16,RPVC,≤ 0.2
17,RSVH,≤ 0.2
18,AWDA,≤ 0.2
19,HGSI,≤ 0.2
20,DKKR,≤ 0.2
21,SPNA,≤ 0.2
22,LWAR,≤ 0.2
23,VAPG,≤ 0.2
24,RNAR,≤ 0.2

row,Variant,one-hybrid fitness for binding parS DNA
1,RNFR,≤ 0.2
2,RNAG,0.853
3,RNFG,0.662
4,RNAY,0.359
5,RNFY,≤ 0.2
6,NIRE,≤ 0.2
7,HAKP,≤ 0.2
8,CTSH,≤ 0.2
9,HSAT,≤ 0.2
10,REAF,≤ 0.2
11,LGNC,≤ 0.2
12,RMVL,≤ 0.2
13,RMKG,0.929
14,RMVK,≤ 0.2
15,RMKP,≤ 0.2
16,RMVG,0.971
17,RMKR,≤ 0.2
18,FQCR,≤ 0.2
19,TNCV,≤ 0.2
20,IAED,≤ 0.2
21,TLGD,≤ 0.2
22,IMTY,≤ 0.2
23,HASR,≤ 0.2
24,WPLT,≤ 0.2

row,Variant,one-hybrid fitness for binding parS DNA
1,RVGW,0.209
2,RLLY,0.505
3,RLHN,0.442
4,RLLK,≤ 0.2
5,RLHD,≤ 0.2
6,RLHC,0.973
7,RLSH,0.266
8,RLCR,≤ 0.2
9,RLSP,≤ 0.2
10,RLLC,1
11,RLSC,0.98
12,RLCY,0.485
13,RLCC,0.995
14,QRLD,≤ 0.2
15,GQHW,≤ 0.2
16,KKGT,≤ 0.2
17,PNTI,≤ 0.2
18,NASI,≤ 0.2
19,HCLN,≤ 0.2
20,TCIV,≤ 0.2
21,HMWR,≤ 0.2
22,YTVS,≤ 0.2
23,RLRQ,≤ 0.2
24,RLYR,0.23

row,Variant,one-hybrid fitness for binding parS DNA
1,RLYK,≤ 0.2
2,RLYC,1.01
3,RLRC,0.846
4,RLRN,0.432
5,WPPM,≤ 0.2
6,YLAL,≤ 0.2
7,RVHP,≤ 0.2
8,RVST,0.92
9,RVYF,0.25
10,RVHT,0.927
11,RVSF,0.224
12,RVHD,≤ 0.2
13,RVSK,≤ 0.2
14,RVYK,≤ 0.2
15,RVRQ,≤ 0.2
16,RVRT,0.825
17,RVRK,≤ 0.2
18,RVYT,0.93
19,GPPY,≤ 0.2
20,YVGI,≤ 0.2
21,QTHG,≤ 0.2
22,FAKY,≤ 0.2
23,LKTR,≤ 0.2
24,PGLR,≤ 0.2

row,Variant,one-hybrid fitness for binding parS DNA
1,RVDT,0.741
2,RVWR,≤ 0.2
3,RVLT,0.92
4,RVQN,0.417
5,RVDD,≤ 0.2
6,RVLQ,≤ 0.2
7,RVDH,≤ 0.2
8,RVWF,0.25
9,RVQT,0.913
10,RVLM,0.309
11,RVWT,0.886
12,RVQP,≤ 0.2
13,PFSC,≤ 0.2
14,GKMI,≤ 0.2
15,LFDL,≤ 0.2
16,TQEV,≤ 0.2
17,RKRY,0.422
18,FSIS,≤ 0.2
